Source: PubChem BioAssay (several laboratories)
DSG3 Ab inh – human desmoglein-3 autoantibody binding inhibition; DSG3-coupled beads, scFv-anti-DSG3-GFP binding, flow cytometry; stronger effect = lower value; P32926; AID 588358; 310,000 compounds, 0.48% hits; binding (percent of control), % at 10 µM;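 active = binding more than 3 SD below its plate's average and above zero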;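 note: hits lower antibody fragment binding to DSG3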
Target sequence (P32926 whole entry, looked up, the tested form may be a part): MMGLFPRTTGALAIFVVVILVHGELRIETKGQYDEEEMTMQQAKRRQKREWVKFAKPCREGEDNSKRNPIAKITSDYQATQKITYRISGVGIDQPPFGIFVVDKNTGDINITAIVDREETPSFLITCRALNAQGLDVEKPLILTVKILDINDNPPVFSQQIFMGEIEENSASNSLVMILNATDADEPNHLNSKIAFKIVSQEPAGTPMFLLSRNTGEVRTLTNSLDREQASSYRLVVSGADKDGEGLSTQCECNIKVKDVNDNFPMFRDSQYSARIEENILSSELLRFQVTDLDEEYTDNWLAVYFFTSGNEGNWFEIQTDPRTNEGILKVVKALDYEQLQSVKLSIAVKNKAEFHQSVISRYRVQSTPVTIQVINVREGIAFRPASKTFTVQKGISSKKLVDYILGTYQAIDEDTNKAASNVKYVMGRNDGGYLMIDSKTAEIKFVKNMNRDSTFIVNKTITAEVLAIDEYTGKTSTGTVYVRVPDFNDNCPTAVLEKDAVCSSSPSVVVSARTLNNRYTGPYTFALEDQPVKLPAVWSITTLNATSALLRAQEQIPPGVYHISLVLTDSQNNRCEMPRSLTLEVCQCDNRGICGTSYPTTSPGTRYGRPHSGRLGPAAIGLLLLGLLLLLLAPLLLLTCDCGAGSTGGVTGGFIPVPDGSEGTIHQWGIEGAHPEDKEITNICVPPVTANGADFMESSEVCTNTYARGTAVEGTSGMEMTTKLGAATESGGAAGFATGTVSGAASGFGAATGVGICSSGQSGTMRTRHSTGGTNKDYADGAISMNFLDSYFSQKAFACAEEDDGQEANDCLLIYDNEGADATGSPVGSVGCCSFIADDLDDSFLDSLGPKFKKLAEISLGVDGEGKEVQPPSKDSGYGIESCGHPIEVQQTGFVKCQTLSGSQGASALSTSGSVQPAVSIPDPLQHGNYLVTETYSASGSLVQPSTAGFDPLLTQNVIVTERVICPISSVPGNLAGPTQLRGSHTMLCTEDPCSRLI
ADAM10 inh – ADAM10 inhibition, QFRET primary screen; recombinant ADAM10, EDANS/DABCYL FRET peptide cleavage, 3 h; inhibition, % at 7 µM; 370,000 compounds, 0.62% hits;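 active = inhibition above a per-campaign cutoff equal to the mean of compounds falling between control-based bounds plus 3 SD, cut at about 20% in these data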;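 note: 0% = DMSO wells while the 100% control is not disclosed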
MPTP inh – blocks calcium-induced mitochondrial swelling | AID 602449 | isolated mouse mitochondria, Ca2+ swelling absorbance, 30 min | 360,000 compounds, 1.4% hits | inhibition, % at 10 µM;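 active = inhibition of 50% or more, scaled per plate between neutral and stimulator controls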;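 note: 0% = DMSO wells given calcium and 100% = 1 mM EGTA wells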
ADAM17 inh – inhibitors of human ADAM17; P78536; recombinant ADAM17, EDANS/DABCYL FRET peptide cleavage; inhibition, % at 6.95 µM; 370,000 compounds, 0.83% hits; AID 720648;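 active = inhibition above the mean of compounds lying between control limits plus 3 SD, set per campaign, cut at about 8.5% in these data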;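 note: 0% = DMSO-only wells as the low control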
proKLK7 act – activates the human kallikrein-7 zymogen; purified proKLK7, EDANS-DABCYL substrate fluorescence; 100% is mature enzyme control, 0% vehicle; activation, % at 7 µM; 370,000 compounds, 0.9% hits; AID 652039;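 active = activation above the mean of all tested compounds plus 3 SD, computed per campaign excluding outliers beyond control limits, cut at about 13% in these data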
rCAG binder – molecules binding r(CAG) RNA repeats; r(CAG) RNA repeat, TO-PRO-1 dye displacement fluorescence; inhibition, % at 3 µM; 370,000 compounds, 1.3% hits; AID 651821;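 active = inhibition above the plate cutoff, the mean of all test compounds on that plate plus 3 SD, cut at about 35% in these data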;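 note: 0% = DMSO alone and 100% = 100 µM mitoxantrone as full dye displacement; higher means more dye released from RNA so lower well fluorescence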
ADAM10 counter – counter-screen for ADAM17 exosite inhibitors: inhibitors of human ADAM10. inhibition, % at 6.95 µM. recombinant ADAM10, EDANS/DABCYL FRET peptide cleavage, 3 h. AID 743256. 2,900 compounds, 47% hits. shares compounds with ADAM17 inh;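 active = mean inhibition over the triplicate runs exceeds the activity threshold set in the earlier primary screen, cut at about 20% in these data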;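 note: 0% = DMSO wells and 100% = marimastat wells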
ADAM17 confirm – human ADAM17 inhibition, confirmation; recombinant ADAM17, EDANS/DABCYL QFRET peptide cleavage; inhibition, % at 6.95 µM; shares compounds with ADAM17 inh; AID 743257; 2,900 compounds, 65% hits;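 active = mean inhibition across replicates above the hit cutoff set in the primary screen, cut at about 8.5% in these data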;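 note: 0% = DMSO wells and 100% = marimastat wells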
An asterisk follows results filed as active; x = no result shown. Most compounds without a hit are left out; they make up all but 4.7% or so of the library.

SMILES	DSG3 Ab inh	ADAM10 inh	MPTP inh	ADAM17 inh	proKLK7 act	rCAG binder	ADAM10 counter	ADAM17 confirm
CCOC(=O)C1(C)CCCCCN1C(=O)c1ccc(OC)c(C(F)(F)F)c1 (stereo not given)	x	6	0	8.7*	0	-2	-3	-2
CCN1C(=O)C(CC(=O)Nc2ccc(OC)cc2)N(CCc2ccc(OC)cc2)C1=S (stereo not given)	103	18	0	11*	1	2	32*	15*
CC1CC(C)CN(C(=O)COC(=O)COc2ccccc2C#N)C1 (stereo not given)	98	4	3	9.7*	0	-2	22*	11*
CS(=O)(=O)Nc1ccc(C(=O)NCCSC2CCCCC2)cc1	104	x	-1	x	x	x	x	x
O=C(CC1Sc2ccccc2NC1=O)OCC(=O)N1CCc2ccccc21 (stereo not given)	105	-2	-1	9.2*	0	9	8	8
CCOC(=O)C1CCN(C(=O)C(C)(C)NC(=O)Nc2ccc(C(F)(F)F)cc2Cl)CC1	x	7	x	2	x	x	x	x
CC(C)CC#Cc1ccc2c(c1)O[C@H](CN(C)C(=O)Nc1ccccc1)[C@@H](C)CN([C@H](C)CO)S2(=O)=O	106	2	0	2	0	1	x	x
N#Cc1ccc(S(=O)(=O)NC(=O)[C@H]2O[C@@H](n3ccc(=O)[nH]c3=O)[C@H](O)[C@@H]2O)cc1	x	-5	x	3	0	3	x	x
COc1cc(NC(=O)c2ccco2)c(OC)cc1NC(=O)CCC(=O)Nc1cc(C)cc(C)c1	102	-44	2	-14	-20	10	x	x
Cc1ccc(NC(=O)Nc2ccc3c(c2)CCC3)cc1	x	-1	1	-3	0	3	x	x
COc1ccccc1CN(C)C[C@@H]1OCc2cnnn2CCCC(=O)N([C@H](C)CO)C[C@H]1C	x	0	0	8.7*	0	0	-2	-1
Nc1ccn([C@@H]2O[C@H](C(=O)N[C@H](Cc3ccccc3)C(=O)N3CCN(C(=O)N4CCOCC4)CC3)[C@@H](O)[C@H]2O)c(=O)n1	x	1	x	1	0	2	x	x
CSCCCNC(=O)C1CCN(S(=O)(=O)c2ccc3[nH]c(=O)oc3c2)CC1	x	-2	x	-2	0	1	x	x
C=CCOC(=O)C1=C[C@@H](c2coc3ccccc3c2=O)C[C@@H](OCc2ccc(CO)cc2)O1	98	7	-2	15*	3	0	26*	10*
CCn1c(SCC(=O)Nc2ccc(NC(=O)c3ccco3)cc2)nnc1-c1cccs1	98	9	0	8.8*	100*	5	10	4
N#Cc1ccc(C23CC4(C2)[C@H](CN(Cc2ccc(-c5ccccc5)cc2)[C@@H]4c2ccccc2)C3c2ccc(Cl)nc2)cc1 (stereo not given in full)	99	18	0	13*	-1	15	-1	4
Cc1ccc(C)c(NC(=O)CN(C)C(=O)c2ccc(COc3ccccc3)cc2)c1	97	7	1	11*	0	5	7	6
C[C@H]1CCCCO[C@H](CN(C)Cc2ccccc2)[C@@H](C)CN([C@@H](C)CO)C(=O)c2cc(NC(=O)CCC(F)(F)F)ccc2O1	104	-21	-2	-5	1	-1	x	x
Cc1ccc(OC(C)C(=O)N2CCc3ccccc32)c([N+](=O)[O-])n1 (stereo not given)	102	-15	-1	-6	0	0	x	x
CCN(CC)S(=O)(=O)c1ccc(C(=O)OCn2nnc3ccccc3c2=O)cc1	110	12	-1	10*	0	3	7	5
O=c1c(Cc2ccc(Cl)cc2Cl)c(O)ccn1Cc1ccc(Cl)cc1	111	19	15	11*	0	12	26*	16*
O=c1[nH]c2ccccc2nc1-c1nnnn1Cc1ccccc1	x	-414	-1	-109	-8	3	x	x
CC(=O)Nc1ccc(NC(=O)C(C)OC(=O)CCN=C2NS(=O)(=O)c3ccccc32)cc1 (stereo not given)	102	-11	0	-2	-1	-4	x	x
CC(C)CC1NC(=O)c2ccc(Cl)cc2-n2c1nc1cc(F)ccc1c2=O (stereo not given)	x	9	x	11*	1	0	21*	12*
